Data on 51 compounds can be found in the supplement of paper PMC9446081.

Hit rate of the full screen: of about 39,000 compounds, about 220 (0.56%) showed activity. The sample holds actives, similar compounds and a random draw of the others, so the mix is not that of the screen. A number with no mark means an inactive call.
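Also: Wild-type cells incubated without shaking, value is the mean of two biological replicates.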

The assay relates to Escherichia coli K-12 BW25113. Nature of the assay: relative growth (OD600 normalised to plate interquartile mean) (fraction); higher = less growth inhibition, active = 0.2 or less. As to conditions: 50 µM; LB; incubation time: overnight (16-24 h).
As to `CC(C)(C)c1ccc(O)cc1`, the relative growth is 0.998. For `COP(=S)(OC)Oc1ccc(Sc2ccc(OP(=S)(OC)OC)cc2)cc1`, the relative growth is 0.986. The result for `NC(=O)c1ccc(N)nc1` reads 0.986; that for `CC12CCC3C(CCC4CC(=O)CCC43C)C1CCC2=O` (stereo not drawn) ["5alpha-ANDROSTAN-3,17-DIONE"], 0.862. Under `Cc1cc(O)c2c(=O)c3c(O)cc(O)c4c5c(O)cc(O)c6c(=O)c7c(O)cc(C)c8c1c2c(c34)c(c78)c65` stands 1.61; under `CC(C)=CCCC1(C)C=Cc2c(O)c3c(c(CC=C(C)C)c2O1)OC12C(=CC4CC1C(C)(C)OC2(CC=C(C)C(=O)O)C4=O)C3=O` (stereo unspecified), 1.01. `CN(C)[C@@H]1C(=O)C(C(N)=O)=C(O)[C@@]2(O)C(O)=C3C(=O)c4c(O)cccc4[C@](C)(O)[C@H]3C[C@@H]12`: the relative growth was 0.0416 (active). The result for `COC(=O)[C@]1(Cc2ccccc2N=[N+]=[N-])N=C(c2ccc(OCCCO)cc2)O[C@@H]1c1ccccc1N=[N+]=[N-]` reads 1.03; that for `CN(C)[C@@H]1C(=O)[C@@H](C(N)=O)C(=O)[C@@]2(O)C(=O)[C@H]3C(=O)c4c(O)ccc(Cl)c4[C@@](C)(O)[C@H]3C[C@@H]12`, 0.037 (active); that for `CO[C@@H]1C=C[C@@H]2[C@H]1N2CCO` (stereo partly specified), 0.968. The result for `COc1cccc(C2(N)CCCC2)c1` reads 1.02.

Consider `Cc1ccc(OC(=O)N(C)C[C@H]2OCc3ccccc3-c3c(n(C)c4ccccc34)C(=O)N([C@H](C)CO)C[C@@H]2C)cc1`, for which the relative growth was 1. Under `CC(=O)Oc1ccc(Cl)c2cccnc12` stands 0.0572 (active); under `CN(C)[C@@H]1C(=O)[C@H](C(N)=O)C(=O)[C@@]2(O)C(=O)[C@@H]3C(=O)c4c(O)cccc4[C@@](C)(O)[C@H]3C[C@@H]12`, 0.182 (active); under `O=C([O-])Cc1ccccc1.[Na+]`, 0.934. Under `CC(=O)OC1CCC2(C)C(CCC3C2CCC2(C)C(C4=CC(=O)OC4)C(OC(C)=O)CC32O)C1` (stereo unspecified) stands 1.01; under `CCOCC(=O)N1CC[C@H]2CNC[C@H]21`, 0.983. Consider `CC=C1CC(C)C(O)(CO)C(=O)OCC2=CCN3CCC(OC1=O)C23` (stereo unspecified), for which the relative growth is 1.04. Take `C[C@]12C(=O)OC(=O)[C@]1(C)[C@H]1CC[C@H]2O1`: the relative growth is 0.97.

For `Cc1nc2c(=O)n(C)c(=O)nc-2n(C)n1`, the relative growth was 0.0393 (active). Under `CCn1nc(-c2cccnc2)nc2c(=O)n(C)c(=O)nc1-2` stands 0.846; under `CCC(=O)CCCCC[C@@H]1NC(=O)[C@H]2CCCCN2C(=O)[C@H]([C@@H](C)CC)NC(=O)[C@H](Cc2cn(OC)c3ccccc23)NC1=O`, 0.957; under `CC1OC(OC2C=C3CCC4C(CCC5(C)C(c6ccc(=O)oc6)CCC45O)C3(C)CC2)C(O)C(O)C1O` (stereo unspecified), 0.977. Take `COP(=O)(OC)C(O)C(Cl)(Cl)Cl` (stereo unspecified): the relative growth is 0.874.

On to `CC(=O)OC1CC2(C)C(c3ccoc3)CC3OC32C2(C)C(=O)C(O)=C3C(C)(C)C(=O)C=CC3(C)C12` (stereo unspecified), for which the relative growth was 1.06. Under `CC1=C[C@H]2O[C@@H]3[C@H](O)[C@@H](O[C@H]4O[C@H](CO)[C@@H](O)[C@H](O)[C@H]4O)[C@](C)([C@@]2(CO)CC1)[C@]31CO1` stands 0.947. Under `NNc1ccn([C@H]2O[C@@H](CO)[C@@H](O)[C@@H]2O)c(=O)n1` stands 0.394; under `CNC1C(O)C(OC2C(N)CC(N)C(OC3OC(C(C)O)C(O)C(O)C3N)C2O)OCC1(C)O` (stereo unspecified), 0.0438 (active); under `CCCCCCCCCC(=O)O[C@@H]1[C@@H](C)[C@]2(O)[C@@H](C=C(CO)C[C@]3(O)C(=O)C(C)=C[C@@H]23)[C@@H]2C(C)(C)[C@@]12OC(=O)CCCCCCCCC`, 1.03. As to `CC12CCC3C(CCC4(O)CC(O)CCC34C=O)C1(O)CCC2C1=CC(=O)OC1` (stereo unspecified), the relative growth is 0.972. The result for `[NH2][Pt]1([NH2])[O]C(=O)C2(CCC2)C(=O)[O]1` reads 0.958.

Consider `CC(=O)OC[C@]12CCC(C)=C[C@H]1O[C@@H]1[C@H](O)[C@@H](OC(C)=O)[C@@]2(C)[C@]12CO2`, for which the relative growth is 0.969. Consider `CNc1ccc2oc(C[C@H]3O[C@@]4(CC[C@H]3C)O[C@H]([C@H](C)C(=O)c3ccc[nH]3)[C@H](C)C[C@H]4C)nc2c1C(=O)O`, for which the relative growth was 0.962. The result for `COc1ccc(C(CN(C)C)C2(O)CCCCC2)cc1.Cl` (stereo unspecified) reads 1.14; that for `CCCCCCCCCCCCCC(=O)O[C@@H]1[C@@H](C)[C@@]2(O)[C@@H](C=C(CO)C[C@]3(O)C(=O)C(C)=C[C@@H]23)[C@@H]2C(C)(C)[C@]12OC(C)=O`, 1.02. For the compound `CN1[C@@H]2CC[C@H]1C[C@H](O)C2`, the relative growth was 1.

Take `N#Cc1cccnc1`: the relative growth is 1.01. Under `C=C1[C@@H](C)[C@H]2[C@H](Cc3ccccc3)NC(=O)[C@]23[C@H](OC(C)=O)/C=C/[C@](C)(O)C(=O)[C@@H](C)C/C=C/[C@H]3[C@@H]1O` stands 0.976. Under `C=CCN1C(=O)NC(=O)/C(=C/c2ccco2)C1=O` stands 0.971; under `O=C1C=C2C(=CCOC2O)O1` (stereo unspecified), 0.0434 (active); under `NCC(=O)c1ccccc1`, 1. As for `COC(=O)C[C@](O)(CCC(C)(C)O)C(=O)O[C@@H]1C(OC)=C[C@]23CCCN2CCc2cc4c(cc2[C@H]13)OCO4`, the relative growth is 1.02. Take `CCCCCCCCCCCCCCCC[N+](C)(C)C.[Br-]`: the relative growth is 0.0522 (active). The result for `O=C1C=C2C(=CCO[C@@H]2O)O1` reads 1; that for `CC(=O)N1CCCC[C@]12CCNC2`, 0.984; that for `CO[C@H]1C[C@H](O[C@H]2CC[C@]3(C=O)[C@H]4CC[C@]5(C)[C@@H](C6=CC(=O)OC6)CC[C@]5(O)[C@@H]4CC[C@]3(O)C2)O[C@H](C)[C@H]1O`, 0.98.

Consider `CCCCCCCCCCCCCCCC[n+]1ccccc1.[Cl-]`, for which the relative growth was 0.0713 (active).

On to `CC(=O)[O][Hg][c]1ccccc1`, for which the relative growth was 0.0564 (active).

On to `CCNC(=O)[C@H]1O[C@@H](n2cnc3c(N)ncnc32)[C@H](O)[C@@H]1O`, for which the relative growth was 0.996. The result for `C=C(C)[C@H]1CN[C@H](C(=O)O)[C@H]1CC(=O)O` reads 0.978.

Turning to `CC(=O)OCC1=C(C(=O)O)N2C(=O)[C@@H](NC(=O)CCC[C@@H](N)C(=O)O)[C@@H]2SC1`, the relative growth was 1.02.
